Data from PubChem BioAssay (NCI).
This is part of a sample that, as a whole, favours compounds with a hit. Of some 79,000 tested, about 15% had one in any assay. Values without a mark were called inactive. Calls of active or inactive are those of the source. No stated cut-off is given here; in the data, active means growth inhibition above about 70%; inactive means the rest.

Legend:
[1] = NCI Yeast Anticancer Drug Screen. Data for the rad50 strain (AID 155);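 further: 0% = growth of vehicle-only cultures of the same strain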; conditions: S. cerevisiae rad50 strain growth inhibition, stronger effect = higher value
In short: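 Relative growth inhibition (compound vs vehicle) was measured in yeast with a defined repair-gene alteration.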

[2] = NCI Yeast Anticancer Drug Screen. Data for the mec2-1 strain (AID 157); conditions: S. cerevisiae mec2-1 strain, stronger effect = higher value
In short: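 Growth inhibition is read against vehicle-treated controls after compound exposure of the mec2-1 yeast strain, which is defective in DNA damage repair or cell cycle control.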

[3] = NCI Yeast Anticancer Drug Screen. Data for the sgs1 mgt1 strain (AID 161);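 further: 0% = growth of cultures given vehicle only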; conditions: S. cerevisiae sgs1 mgt1 strain, stronger effect = higher value
In short: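 Yeast cells carrying a defined DNA-repair defect were exposed to test compounds. Growth inhibition was measured relative to vehicle-treated controls.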

[4] = NCI Yeast Anticancer Drug Screen. Data for the cln2 rad14 strain (AID 165);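 further: 0% = growth equal to vehicle treated cultures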; conditions: S. cerevisiae cln2 rad14 strain, stronger effect = higher value
In short: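 Growth inhibition, relative to vehicle-treated controls, is the read-out. The test organism is a yeast strain with defined genetic alterations, cln2 rad14.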

[5] = NCI Yeast Anticancer Drug Screen. Data for the bub3 strain (AID 167); conditions: S. cerevisiae bub3 mutant strain, stronger effect = higher value
In short: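 Screening used yeast with an engineered genetic alteration affecting cell cycle control. Compound-exposed cultures were compared with vehicle cultures, and reduced growth was taken as inhibition.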

[6] = NCI Yeast Anticancer Drug Screen. Data for the mlh1 rad18 strain (AID 175); conditions: S. cerevisiae mlh1 rad18 strain growth inhibition, stronger effect = higher value
In short: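 Cells of a genetically altered yeast strain, deficient in DNA damage repair, were treated with compound. Their growth was then compared with that of vehicle-treated cultures to give inhibition.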

[7] = at 5.0 µM (retest, dose inferred, filed as 0.5)
[8] = at 50.0 µM (retest, dose inferred, filed as 5.0)

SMILES | growth inhibition [1, 7] | growth inhibition [1, 8] | growth inhibition ([1]; at 50.0 µM) | growth inhibition [2, 7] | growth inhibition [2, 8] | growth inhibition ([2]; at 50.0 µM) | growth inhibition [3, 7] | growth inhibition [3, 8] | growth inhibition ([3]; at 50.0 µM) | growth inhibition [4, 7] | growth inhibition [4, 8] | growth inhibition ([4]; at 50.0 µM) | growth inhibition [5, 7] | growth inhibition [5, 8] | growth inhibition ([5]; at 50.0 µM) | growth inhibition [6, 7] | growth inhibition [6, 8] | growth inhibition ([6]; at 50.0 µM)
CC1(C)CC(=O)C(C=NC(=S)c2ccccc2)=C(O)C1 | 21% | 27% | -43.3% | 4% | 13% | -54% | 6% | 9% | -37.1% | 11% | 14% | -0.6% | 20% | 32% | -13.4% | 14% | 27% | 22.1%
c1ccc2c(CCc3ccncc3)c[nH]c2c1 | 2% | 78% (active) | 46.8% | -4% | 59% | 45.1% | 11% | 82% (active) | 50.1% | -13% | 69% | 6.25% | -10% | 75% (active) | 4.8% | -13% | 65% | 57.5%
COc1cccc(C2CC(C)(O)Oc3cc4c(cc32)OCO4)c1 (stereo not given) | 4% | 36% | 33.8% | 5% | 16% | 50.7% | -12% | 9% | 29.4% | 8% | 44% | 54.6% | 2% | 57% | 46.4% | -14% | 38% | 53%
O=C1c2sccc2-c2cccc3cccc1c23 (tested in a mixture with another compound) | 87% (active) | 98% (active) | 97.2% (active) | 63% | 99% (active) | 98% (active) | 59% | 99% (active) | 96.2% (active) | 20% | 96% (active) | 82.5% (active) | 29% | 98% (active) | 83.2% (active) | 86% (active) | 98% (active) | 95% (active)
CC1(C)COC(C)(C(=O)O)OC1 | 2% | -5% | 51.6% | -2% | -1% | -3.35% | 4% | 2% | -5.8% | 0% | -6% | -50.7% | -4% | 0% | -1.8% | 6% | -1% | -8%
O=[N+]([O-])c1cc(C(F)(F)F)cc([N+](=O)[O-])c1CCl | 100% (active) | 100% (active) | 99.7% (active) | 100% (active) | 100% (active) | 99.8% (active) | 100% (active) | 100% (active) | 99.6% (active) | 100% (active) | 100% (active) | 99.4% (active) | 100% (active) | 100% (active) | 99.4% (active) | 100% (active) | 100% (active) | 99.7% (active)
CN(C)c1ccc(C(c2ccc(N(C)C)cc2)c2ccc3c(c2)OCO3)cc1 | 98% (active) | 66% | 95% (active) | 99% (active) | 62% | 94% (active) | 97% (active) | 85% (active) | 95.8% (active) | 98% (active) | 32% | 88.8% (active) | 99% (active) | 81% (active) | 90% (active) | 98% (active) | 90% (active) | 91.6% (active)
CCc1ccc2c(-c3ccccc3)c3ccccc3c(-c3ccccc3)c2c1 | 0% | -4% | -7.9% | 3% | -10% | -5.6% | 1% | 6% | -9.25% | -4% | -11% | 34.9% | -4% | -8% | 7.35% | -1% | -8% | 0.05%
O=S(=O)(NC(=S)Nc1ccccc1)c1ccc(Br)cc1 | -4% | 24% | 42.9% | -3% | 50% | 47.1% | 7% | 53% | 37.5% | -1% | 2% | 79.5% (active) | -3% | 42% | 67.8% | 21% | 68% | 65.8%
Cc1cccc2c(CC(=O)O)c[nH]c12 | 60% | 98% (active) | 99.2% (active) | 76% (active) | 99% (active) | 99.5% (active) | 67% | 99% (active) | 99.6% (active) | 73% (active) | 99% (active) | 99.2% (active) | 93% (active) | 97% (active) | 99.4% (active) | 92% (active) | 98% (active) | 99.3% (active)
